Inconclusive results are not listed. Active and inactive are the calls of the source. Unless noted, calls come from the whole dose curve.
Experiments:
[1] = qHTS assay to identify small molecule agonists of the vitamin D receptor (VDR) signaling pathway - cell viability counter screen (AID 743224; active = well fitted curve in the direction sought with a large enough effect in the repeat runs; an effect the other way counts as inactive or inconclusive; note: series mostly up to about 63 µM; nearly all actives have a fitted effect of over 50% in size)
How it was run: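 Cells: VDR-bla, 2,000/well, settled 4 h. Treatment: compounds in DMSO, 16 h, 37C/5% CO2. Readout: CellTiter-Glo luminescence after 30 min RT.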

[2] = qHTS assay to identify small molecule antagonists of the vitamin D receptor (VDR) signaling pathway - cell viability counter screen (AID 743225; active = well fitted curve in the direction sought with a large enough effect in the repeat runs; an effect the other way counts as inactive or inconclusive; note: nearly all actives have a fitted effect of over 50% in size)
How it was run: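 Cells (VDR-UAS-bla HEK 293T) are plated, rested 4 h at 37C, dosed with compound and 3 nM final 1-alpha,25-dihydroxy vitamin D3, and incubated 16 h. Viability is taken from CellTiter-Glo luminescence in the reporter wells.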

[3] = qHTS assay to identify small molecule agonists of the NFkB signaling pathway - cell viability counter screen (AID 1159515); note: series mostly up to about 61 µM; nearly all actives have a fitted effect of over 55% in size
How it was run: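 Cells are seeded (2,000 NFkB-bla ME-180 per well), rested overnight, and dosed with DMSO-dissolved compounds for 5 hr at 37 C. Viability is then read by CellTiter-Glo luminescence after 30 min at room temperature.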

[4] = qHTS assay to identify small molecule agonists of the endoplasmic reticulum stress response signaling pathway (AID 1159516; active = well fitted activation curve with a large enough effect in the signal ratio in the repeat runs, not every such curve was filed as active; the % refers to the signal ratio)
How it was run: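 Cells are seeded at 1,500 per well and incubated overnight. Compounds in DMSO are added for 5 hr at 37 C, then beta-lactamase FRET substrate for 2 hr at room temperature, and fluorescence at 460 and 530 nm is measured.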

[5] = qHTS assay to identify small molecule agonists of the endoplasmic reticulum stress response signaling pathway - cell viability counter screen (AID 1159517);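 note: HeLa cells carrying an ER stress response element beta-lactamase reporter; series mostly up to about 61 µM; nearly all actives have a fitted effect of over 50% in size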
How it was run: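 Cytotoxicity of test compounds toward ESRE-bla HeLa cells was assessed after 5 hr exposure. The luminescent CellTiter-Glo signal was measured 30 min after reagent addition.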

[6] = qHTS assay to identify small molecule antagonists of the retinoid-related orphan receptor gamma (ROR-gamma) signaling pathway - cell viability counter screen (AID 1159520; active = well fitted curve in the direction sought with a large enough effect in the repeat runs; an effect the other way counts as inactive or inconclusive; note: nearly all actives have a fitted effect of over 50% in size)
How it was run: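 Tet-on ROR gamma CHO cells (1,000/well) were plated 4 hr, given compounds in DMSO for 2 hr at 37 C, then induced with 1 uM final doxycycline for 16 hr. Viability was read as ATP by CellTiter-Glo luminescence after 30 min.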

[7] = target: Nuclear receptor ROR-gamma (Homo sapiens) (UniProt P51449); assay: qHTS assay to identify small molecule antagonists of the retinoid-related orphan receptor gamma (ROR-gamma) signaling pathway (AID 1159521; active = well fitted curve in the direction sought with a large enough effect in the repeat runs; an effect the other way counts as inactive or inconclusive)
How it was run: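 RORγ antagonism is scored from reduced reporter luminescence in Tet-on CHO cells. Induction used 1 uM final doxycycline hyclate for 16 h at 37 C, following a 2 h compound exposure.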

[8] = qHTS assay to identify small molecule agonists of the AP-1 signaling pathway - cell viability counter screen (AID 1159525); note: nearly all actives have a fitted effect of over 55% in size
How it was run: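 Each titration point was normalised to DMSO and tetra n-octyl ammonium bromide controls. The read was Cell Titer Glo luminescence after 30 min at RT, following 5 h compound exposure of ME-180 AP-1-bla cells at 37 °C.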

[9] = qHTS assay to identify small molecule agonists of the AP-1 signaling pathway (AID 1159526)
[10] = target: Retinoic acid receptor RXR-alpha (Homo sapiens) (UniProt P19793); assay: qHTS assay to identify small molecule agonists of the RXR signaling pathway (AID 1159527); note: nearly all actives have a fitted effect of over 35% in size
How it was run: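 qHTS of the Tox21 10K library in GeneBLAzer RXR-alpha HEK 293T cells carrying a beta-lactamase reporter […]; 16 hr treatment, 9-cis retinoic acid as agonist control, FRET read-out.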

Measured: Potency

Chain of Retinoic acid receptor RXR-alpha (Homo sapiens) (P19793 whole entry, looked up): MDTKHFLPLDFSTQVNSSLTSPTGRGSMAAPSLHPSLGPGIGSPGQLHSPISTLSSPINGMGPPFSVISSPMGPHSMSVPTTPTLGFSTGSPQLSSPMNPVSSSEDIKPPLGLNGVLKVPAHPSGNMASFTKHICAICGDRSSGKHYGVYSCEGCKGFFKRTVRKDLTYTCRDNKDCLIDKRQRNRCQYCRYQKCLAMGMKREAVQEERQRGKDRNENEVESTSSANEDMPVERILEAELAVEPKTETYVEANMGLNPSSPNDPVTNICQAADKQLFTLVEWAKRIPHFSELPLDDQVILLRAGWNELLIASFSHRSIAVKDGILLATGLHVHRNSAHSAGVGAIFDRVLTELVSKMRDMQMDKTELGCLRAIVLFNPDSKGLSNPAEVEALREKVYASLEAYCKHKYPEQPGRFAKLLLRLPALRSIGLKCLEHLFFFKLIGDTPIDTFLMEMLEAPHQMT

CC(C)=CCCC(C)CC=O (stereo unspecified)
not listed: [10]
inactive: all other assays above

CN1CCC(=C2c3ccccc3C=Cc3ccccc32)CC1
not listed: [9]
inactive: all other assays above

S=C(S)NCCNC(=S)S
not listed: [2] | [9]
inactive: all other assays above

CN(c1nccc(=O)[nH]1)C1CCN(c2nc3ccccc3n2Cc2ccc(F)cc2)CC1
not listed: [10]
inactive: all other assays above

CCCC[C@H]1CN(CC2CCOCC2)C(=O)OC12CCN(C1(C)CCN(C(=O)c3c(C)ncnc3C)CC1)CC2
not listed: [10]
inactive: all other assays above

CC(C)(C)C1CCCCC1O (stereo unspecified)
not listed: [9]
inactive: all other assays above

O=C=NC1CCC(CC2CCC(N=C=O)CC2)CC1 (stereo unspecified)
not listed: [10]
inactive: all other assays above

Oc1ccc(C(O)CNCCCCCCNCC(O)c2ccc(O)c(O)c2)cc1O (stereo unspecified)
not listed: [10]
inactive: all other assays above

O=S(=O)(O)c1ccc(O)c2ncccc12
not listed: [10]
inactive: all other assays above

CCCC(=O)OCC
not listed: [1] | [10]
inactive: all other assays above

CC(=O)[C@@]1(O)CC[C@H]2[C@@H]3C[C@H](C)C4=CC(=O)CC[C@]4(C)[C@H]3CC[C@@]21C
not listed: [9]
inactive: all other assays above

CC(C(=O)O)c1ccc(C(=O)c2ccccc2)s1 (stereo unspecified)
not listed: [10]
inactive: all other assays above

CC(=O)O[C@@H]1C(=O)O[C@@H]2[C@H]1OC(=O)[C@@H]2OC(C)=O
not listed: [10]
inactive: all other assays above

COC(Cc1ccccc1)OC
not listed: [10]
inactive: all other assays above

CCN(CC)CCc1nc(-c2ccccc2)no1
not listed: [10]
inactive: all other assays above

CCOc1nc2cccc(C(=O)O)c2n1Cc1ccc(-c2ccccc2-c2nn[nH]n2)cc1
not listed: [10]
inactive: all other assays above

O=CNc1ccccc1
not listed: [10]
inactive: all other assays above

N#Cc1cc2ccccc2c2ccccc12
not listed: [9]
inactive: all other assays above

CC(C)CCCC(C)CCO (stereo unspecified)
not listed: [1] | [10]
inactive: all other assays above

CCCCOC(=O)/C=C\C(=O)OCCCC
not listed: [10]
inactive: all other assays above

Cc1ccccc1N=Nc1ccc(N=Nc2c(O)ccc3ccccc23)c(C)c1
not listed: [1] | [10]
inactive: all other assays above

CC[C@]12CCCN3CCc4c(n(c5ccccc45)C(=O)C1)[C@@H]32
not listed: [9]
inactive: all other assays above

CC(C)(Oc1ccc(Cl)cc1)C(=O)OCCCOC(=O)C(C)(C)Oc1ccc(Cl)cc1
not listed: [10]
inactive: all other assays above

CCCC(C)C
not listed: [10]
inactive: all other assays above

O=c1[nH]cnc2ccccc12
not listed: [10]
inactive: all other assays above
